These results are taken from PubChem BioAssay.

Active and inactive are the calls of the source.

The test system of assay [1] is PRMT1 (protein arginine N-methyltransferase 1). As to the kind of experiment: small molecules binding arginine methyltransferase PRMT1 – biochemical, small-molecule microarray, 635 nm fluorescence, primary screen (AID 1088).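 Further: binding of Prmt1 protein to compounds spotted on small-molecule microarray slides.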 Conditions: higher = more signal.
The nature of assay [2]: growth effects on S. cerevisiae YJM789 – YJM789 clinical isolate, OD600, 24 h, basal, primary screen (AID 1089).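 Further: growth of clinical yeast isolate S. cerevisiae YJM 789 seeded 1000 cells per well; test concentration not given here.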 Conditions: higher = more signal, called active from +8 up or from −8 down.
A short description of assay [3]: S. pombe growth modifiers, basal conditions – strain 972, OD600, 24 h, no modulator, primary screen (AID 1090).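 Further: basal condition with compound alone and no growth modifier present; test concentration not given here.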 The note with it: S. pombe 972 growth, higher = more signal, called active from +8 up or from −8 down.
The nature of assay [4]: budding yeast growth modifiers under rapamycin – strain BY4716, OD600, 96 h, primary screen (AID 1091). Further: test concentration not given here. The note with it: S. cerevisiae BY4716 + rapamycin, higher = more signal, called active from +8 up or from −8 down.
Assay [5] has as its target Torsin-1A-interacting protein 2 (Homo sapiens) (UniProt Q8NFQ8). As to the kind of experiment: small molecules binding lysate-expressed LULL1 – cell lysate, human LULL1 lysate, 635/667 nm fluorescence, primary screen (AID 1092).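 Further: probe is lysate of COS7 cells overexpressing human LULL1; score merges per-feature 667 nm fluorescence with signal-to-noise.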 Conditions: small-molecule microarray, hLULL1 lysate binding, 635 nm fluorescence; higher = more signal.
A short description of assay [6]: optical density change of DRC41 E. coli – strain DRC41, OD650, 24 h, E. coli filamentation project, primary screen (AID 1093).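 Further: MC1000 strain lacking acrAB efflux and sulA so SOS filamentation is blocked; test concentration not given here.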 The note with it: E. coli DRC41 growth, higher = more signal, called active from +8 up or from −8 down.
Assay [7] can be described thus: probe aLefty2 binding to arrayed compounds – biochemical, biotinylated probe, 635/667 nm fluorescence, primary screen (AID 1094).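 Further: score merges spot fluorescence near 667 nm with spot signal-to-noise ratio.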 The note with it: small-molecule microarray, higher = more signal.
For assay [8], the system named is Noggin (protein binding on small-molecule microarray). As to the kind of experiment: small molecules binding Noggin protein – biochemical, 635/667 nm fluorescence, primary screen (AID 1095).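 Further: score merges 667 nm feature fluorescence with signal to noise over triplicate slides.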 The note with it: 635 nm fluorescence, higher = more signal.
For assay [9], the target named is Neurogenic locus notch homolog protein 3 (Homo sapiens) (UniProt Q9UM47). The experiment in a line: small molecules binding NOTCH3 protein – biochemical, 635/667 nm fluorescence, primary screen (AID 1096). Conditions: small-molecule microarray, 635 nm fluorescence, higher = more signal.
A short description of assay [10]: probe aEGFR binding to arrayed compounds – biochemical, biotinylated probe, 635/667 nm fluorescence, primary screen (AID 1097).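 Further: probe is a biotinylated anti-EGFR antibody binding compounds printed on slides; score combines fluorescence near 667 nm and signal to noise of each spot.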 Conditions: small-molecule microarray, higher = more signal.

Torsin-1A-interacting protein 2 (Homo sapiens), sequence (Q8NFQ8 whole entry, looked up): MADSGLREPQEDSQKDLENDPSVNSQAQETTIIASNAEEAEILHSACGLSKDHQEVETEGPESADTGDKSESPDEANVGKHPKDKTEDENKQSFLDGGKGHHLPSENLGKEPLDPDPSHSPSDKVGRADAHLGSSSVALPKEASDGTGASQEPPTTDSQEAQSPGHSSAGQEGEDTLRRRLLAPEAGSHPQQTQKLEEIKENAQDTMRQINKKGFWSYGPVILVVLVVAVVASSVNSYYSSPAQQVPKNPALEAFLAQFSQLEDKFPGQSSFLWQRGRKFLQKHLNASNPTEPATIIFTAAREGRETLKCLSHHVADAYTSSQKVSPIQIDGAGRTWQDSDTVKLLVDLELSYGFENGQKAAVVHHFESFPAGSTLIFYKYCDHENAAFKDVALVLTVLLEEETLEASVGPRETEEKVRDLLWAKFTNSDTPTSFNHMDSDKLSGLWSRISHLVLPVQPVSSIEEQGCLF
Neurogenic locus notch homolog protein 3 (Homo sapiens), sequence (Q9UM47 whole entry, looked up): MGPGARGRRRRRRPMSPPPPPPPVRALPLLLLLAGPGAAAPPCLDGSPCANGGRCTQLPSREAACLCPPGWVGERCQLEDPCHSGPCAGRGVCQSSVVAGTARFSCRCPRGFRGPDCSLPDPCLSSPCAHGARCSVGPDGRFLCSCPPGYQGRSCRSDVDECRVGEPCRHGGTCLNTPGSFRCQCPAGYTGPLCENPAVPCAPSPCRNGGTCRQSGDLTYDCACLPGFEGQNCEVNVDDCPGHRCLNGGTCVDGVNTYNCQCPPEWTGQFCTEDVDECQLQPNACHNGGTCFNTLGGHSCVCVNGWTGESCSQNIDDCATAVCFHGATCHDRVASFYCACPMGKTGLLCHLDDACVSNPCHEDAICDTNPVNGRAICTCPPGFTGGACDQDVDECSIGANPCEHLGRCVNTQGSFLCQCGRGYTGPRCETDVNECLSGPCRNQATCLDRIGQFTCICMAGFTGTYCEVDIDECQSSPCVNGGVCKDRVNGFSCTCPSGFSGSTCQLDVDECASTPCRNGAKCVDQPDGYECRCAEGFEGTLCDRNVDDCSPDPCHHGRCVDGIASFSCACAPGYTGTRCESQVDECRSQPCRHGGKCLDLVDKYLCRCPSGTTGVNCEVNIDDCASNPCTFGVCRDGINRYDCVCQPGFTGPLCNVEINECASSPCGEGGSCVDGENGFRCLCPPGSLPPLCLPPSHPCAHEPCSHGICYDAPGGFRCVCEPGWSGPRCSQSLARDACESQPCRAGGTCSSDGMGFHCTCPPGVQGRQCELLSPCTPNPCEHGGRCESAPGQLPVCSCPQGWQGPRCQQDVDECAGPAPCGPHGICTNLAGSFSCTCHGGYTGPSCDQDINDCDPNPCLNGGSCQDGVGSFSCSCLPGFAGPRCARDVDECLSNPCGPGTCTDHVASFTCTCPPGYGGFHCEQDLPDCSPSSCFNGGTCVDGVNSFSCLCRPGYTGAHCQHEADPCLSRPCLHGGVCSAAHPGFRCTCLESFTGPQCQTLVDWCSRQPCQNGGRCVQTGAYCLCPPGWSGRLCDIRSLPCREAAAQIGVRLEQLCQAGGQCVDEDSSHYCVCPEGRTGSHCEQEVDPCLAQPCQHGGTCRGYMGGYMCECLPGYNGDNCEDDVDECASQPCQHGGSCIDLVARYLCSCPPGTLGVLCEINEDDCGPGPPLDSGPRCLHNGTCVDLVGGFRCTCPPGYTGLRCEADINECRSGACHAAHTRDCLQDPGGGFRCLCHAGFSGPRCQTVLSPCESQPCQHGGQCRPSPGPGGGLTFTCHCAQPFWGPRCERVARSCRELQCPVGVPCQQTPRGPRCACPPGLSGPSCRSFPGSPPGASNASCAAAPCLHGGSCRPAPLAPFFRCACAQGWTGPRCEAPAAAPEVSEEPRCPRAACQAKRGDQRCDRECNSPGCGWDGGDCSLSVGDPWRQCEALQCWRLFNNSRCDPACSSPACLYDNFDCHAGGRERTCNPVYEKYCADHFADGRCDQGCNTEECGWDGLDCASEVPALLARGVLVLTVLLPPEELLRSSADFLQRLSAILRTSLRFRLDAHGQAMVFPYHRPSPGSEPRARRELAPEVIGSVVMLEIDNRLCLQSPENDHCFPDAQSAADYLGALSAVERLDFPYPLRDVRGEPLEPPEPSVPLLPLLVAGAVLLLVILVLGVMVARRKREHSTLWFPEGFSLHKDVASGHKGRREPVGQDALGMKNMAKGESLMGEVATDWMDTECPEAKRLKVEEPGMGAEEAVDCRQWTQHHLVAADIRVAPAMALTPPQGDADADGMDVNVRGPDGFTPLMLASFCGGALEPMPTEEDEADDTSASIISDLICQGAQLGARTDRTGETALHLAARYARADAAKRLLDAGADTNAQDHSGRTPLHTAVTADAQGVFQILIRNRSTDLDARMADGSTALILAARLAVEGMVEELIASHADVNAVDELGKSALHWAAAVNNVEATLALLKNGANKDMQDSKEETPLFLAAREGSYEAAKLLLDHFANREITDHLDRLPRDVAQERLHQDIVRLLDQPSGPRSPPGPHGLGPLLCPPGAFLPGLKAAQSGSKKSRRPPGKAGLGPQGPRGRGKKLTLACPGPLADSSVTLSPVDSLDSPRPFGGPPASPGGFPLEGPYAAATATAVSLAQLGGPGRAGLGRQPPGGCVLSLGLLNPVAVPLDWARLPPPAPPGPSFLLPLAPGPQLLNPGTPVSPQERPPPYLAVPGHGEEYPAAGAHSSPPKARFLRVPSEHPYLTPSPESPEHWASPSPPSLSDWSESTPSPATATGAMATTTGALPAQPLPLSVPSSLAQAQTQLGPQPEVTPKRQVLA

As for `COc1ccc([Si](C)(C)[C@H]2[C@H](CC(=O)N3CCC[C@H]3CO)O[C@@]3(C(=O)N(Cc4ccc(N5C(=O)c6cccc7cccc5c67)cc4)c4ccccc43)[C@@H]2C)cc1`, the composite z-score in [1] was 1.54; in assay [5], 2.5; in assay [7] it was -0.057; in assay [8], 1.11; in assay [9] it was 1.13; in [10] it was 0.0333. For the same molecule, the z-score is -0.631 (inactive) in assay [2], 0.363 (inactive) in assay [3], -0.403 (inactive) in assay [4] and 0.965 (inactive) in assay [6].

Take `C=C(C)[C@@H]1CC=C(C(O)C2C=CC3C(=O)N(C4CCCCC4)C(=O)C3N2Nc2ccc(OC)cc2)CC1` (stereo not given in full): the composite z-score in assay [1] was 1.55; in assay [5], 3.27; in assay [7] it was -0.0009; in assay [8] it was 0.593; in [9], 1.07; in assay [10] it was -0.0034. Besides, the z-score in assay [2] is 0.188 (inactive); in assay [3] it was 0.707 (inactive); in assay [4] it was 0.785 (inactive); in assay [6], -0.357 (inactive).

With `C=CCC(OC(C)=O)[C@@H]1[C@@H](N(Cc2ccc(-c3cccc(C(F)(F)F)c3)o2)C(=O)c2cccc3ccccc23)c2cc(OCCCO)ccc2N1C(=O)c1ccc(-c2ccccc2)cc1` (stereo not given in full), the composite z-score in assay [1] is -0.496; in assay [5] it was -0.94; in assay [7] it was -0.0785; in assay [8] it was 1.06; in [9] it was -0.358; in assay [10], -0.099. The z-score in assay [2] was 0.0476 (inactive); in [3], 0.0758 (inactive); in assay [4] it was -0.0038 (inactive); in assay [6], -0.993 (inactive).

`O=[N+]([O-])c1ccc(C[n+]2ccc(-c3ccc(CO)cc3)cc2)o1`: the composite z-score was 1.47 in assay [1]; 1.71 in assay [5]; -0.129 in assay [7]; 0.526 in assay [8]; 1.16 in [9]; -0.0703 in assay [10]. The z-score in [2] was -0.612 (inactive); in assay [3], -15.5 (active); in assay [4], 0.196 (inactive); in assay [6] it was -0.818 (inactive).

For the molecule `[N-]=[N+]=NCc1ccccc1C[C@]1(C(=O)NCCN2CCOCC2)COC(c2ccc(OCCCO)cc2)=N1`, the composite z-score is 1.55 in assay [1]; 3.08 in assay [5]; 0.0004 in assay [7]; 0.516 in assay [8]; 0.486 in assay [9]; -0.0351 in assay [10]. Moreover, the z-score was -1.52 (inactive) in assay [2], -2.24 (inactive) in assay [3], -1.66 (inactive) in [4] and 1.46 (inactive) in assay [6].

Regarding `COc1ccc([Si](C)(C)[C@H]2[C@H](CCO)O[C@@]3(C(=O)N(Cc4cccc(N5CCOC5=O)c4)c4ccccc43)[C@@H]2C)cc1`, the composite z-score in assay [1] was 1.39; in [5], 2.39; in assay [7], 0.514; in [8] it was 0.459; in [9] it was 1.14; in [10], -0.0973. Also, the z-score was 2.81 (inactive) in [2], -0.406 (inactive) in [3], 34 (active) in assay [4] and 0.228 (inactive) in assay [6].

With `C=C(/C(=C/C[C@@H](OC(=O)c1ccncc1)c1ccccc1OCCO)c1cnc2ccccc2c1)C(C)C`, the composite z-score in assay [1] came out at 1.54; in assay [5], 2.72; in [7] it was 0.0113; in assay [8], 1.91; in [9], 1.07; in assay [10] it was 0.0381. Besides, the z-score is -24.2 (active) in assay [2], -20.3 (active) in [3], -4.07 (inactive) in [4] and -0.0023 (inactive) in [6].

Consider `COc1cccc(C[C@H]2C[C@@H](CO[Si](C(C)C)(C(C)C)C(C)C)N3C(=O)[C@]4(C(C)=O)O[C@]23[C@H]2C(=O)N(C)C(=O)[C@H]24)c1`, for which the composite z-score in assay [1] was 1.49; in [5], 0.622; in [7], -0.0942; in assay [8], 1; in assay [9], 1.13; in [10], -0.0175. Besides, the z-score in [2] was 0.481 (inactive); in assay [3], 1.38 (inactive); in assay [4], 1.25 (inactive); in assay [6] it was -1.11 (inactive).

`O=C1N(CCS(=O)(=O)c2ccccc2)c2ccccc2[C@H]2OC(c3ccc(OCCCO)cc3)=N[C@@]12CCS(=O)(=O)c1ccccc1`: the composite z-score in assay [1] came out at 1.55; in assay [5], 3.1; in [7] it was 0.856; in assay [8] it was 1.08; in assay [9], 1.07; in assay [10], 0.723. Also, the z-score in assay [2] was 2.95 (inactive); in assay [3], 2.54 (inactive); in [4], 7.94 (inactive); in [6], 0.8 (inactive).

With `CCOC(=O)C1=CCC(c2cccc(Cl)c2)O1` (stereo not given), the composite z-score in [1] was 0.487; in assay [5], 0.744; in assay [7], -0.0831; in assay [8] it was -0.0785; in assay [9] it was 0.186; in assay [10], -0.0953. Moreover, the z-score in assay [2] is -2.79 (inactive); in assay [3] it was -0.615 (inactive); in [4] it was 3.33 (inactive); in assay [6] it was 0.558 (inactive).

Regarding `COc1ccc([Si](C)(C)[C@@H]2[C@@H](CCO)O[C@]3(C(=O)N(Cc4cccc(N5C(=O)COc6ccccc65)c4)c4ccccc43)[C@H]2C)cc1`, the composite z-score in assay [1] was 0.896; in assay [5], 1.61; in [7] it was -0.124; in assay [8], -0.142; in [9], 0.528; in assay [10], -0.0864. Moreover, the z-score in assay [2] was 3.01 (inactive); in assay [3], 1.09 (inactive); in assay [4], 36.8 (active); in assay [6], 0.685 (inactive).

For `CCCCCCCCCCC(O)C1C=CC2C(=O)NC(=O)C2N1Nc1ccccn1` (stereo not given), the composite z-score in [1] is -0.19; in assay [5] it was 1.78; in assay [7] it was -0.0654; in assay [8] it was -0.894; in [9], 0.243; in assay [10], -0.14. The z-score in assay [2] was -20 (active); in [3] it was -16.2 (active); in assay [4], -2.6 (inactive); in assay [6], -15.5 (active).

With `CN(C)CCCCNC(=O)[C@H]1C[C@H]2C(=O)N[C@@H](CCCC[N+](C)(C)C)C(=O)N2[C@H]1c1cccc(OCCO)c1`, the composite z-score in assay [1] was 1.53; in assay [5] it was 2.05; in assay [7], -0.204; in [8], 1.35; in assay [9], 0.907; in assay [10], -0.0733. The z-score in assay [2] was -0.359 (inactive); in assay [3], 0.276 (inactive); in assay [4], -0.702 (inactive); in assay [6], 0.305 (inactive).
